# TDP1 cell CPT – growth inhibition of DT40 Tdp1-/-;hTDP1 cells with camptothecin (screen for TDP1 inhibitors); chicken DT40 Tdp1-/-;hTDP1 cells + 20 nM CPT, ATP luminescence, 48 h; Potency, µM (titrated, usually from 46.2 µM), inactives show at the highest dose activity change, negative = growth inhibition, usual class: inhibitors; 12% of 420,000 active; also: potency is read from the fitted curve at half-maximal effect; nearly all actives have a fitted effect of over 55% in size
#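 Cell growth measured by CellTiter-Glo luminescence after a minimum 48 h, 37 C compound exposure with 20 nM CPT in Tdp1-knockout DT40 cells stably expressing hTDP1, seeded 400/well; qHTS titration format.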
# IL-1B inflam inh – inhibitors of inflammasome signaling (IL-1 beta secretion). activity change, % at 57.5 µM. AID 743279. 4.7% of 360,000 active. THP-1 LPS/ATP IL-1B secretion, AlphaLISA, 16 h; stronger effect = lower value; in the data active = activity change below about -50%; inconclusive = mostly about -30% to -49%
#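 Secreted IL-1B measured by AlphaLISA bead assay after 16 h compound exposure of THP-1 cells; compounds (final up to 57.5 uM) added 1 h before LPS (250 ng/mL) and ATP (1.25 mM) stimulation; lower signal means less secretion.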
# TDP1 cell noCPT – qHTS for Inhibitors of human tyrosyl-DNA phosphodiesterase 1 (TDP1): qHTS in cells in absence of CPT | DT40 Tdp1-/- hTDP1 cells, no CPT, ATP luminescence, 48 h | Potency, µM (series often up to 46.2 µM), for inactives: at the highest dose activity change, negative = growth inhibition, most hits filed as inhibitors | 15% of 420,000 active; also: potency is read from the fitted curve at half-maximal effect; nearly all actives have a fitted effect of over 55% in size
#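 Cells were dispensed at 400 per well, compounds added by pin tool, plates incubated ≥48 hr at 37 °C, then CellTiter-Glo added for 30 min at room temperature before luminescence reading. Line: DT40 Tdp1-/- complemented with hTDP1; camptothecin omitted.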
# RORgamma inh – blocks mouse ROR gamma transcriptional activity. Potency, µM (titrated, usually from 53.6 µM), inactives show at the top dose activity change, negative = inhibition, actives largely listed as inhibitors. Drosophila S2 Gal4-RORgamma UAS-luciferase reporter, 20 h. 5.4% of 310,000 active. AID 2551; also: potency is read from the fitted curve at half-maximal effect; nearly all actives have a fitted effect of over 60% in size
# Target sequence (P51450 whole entry, looked up, the tested form may be a part): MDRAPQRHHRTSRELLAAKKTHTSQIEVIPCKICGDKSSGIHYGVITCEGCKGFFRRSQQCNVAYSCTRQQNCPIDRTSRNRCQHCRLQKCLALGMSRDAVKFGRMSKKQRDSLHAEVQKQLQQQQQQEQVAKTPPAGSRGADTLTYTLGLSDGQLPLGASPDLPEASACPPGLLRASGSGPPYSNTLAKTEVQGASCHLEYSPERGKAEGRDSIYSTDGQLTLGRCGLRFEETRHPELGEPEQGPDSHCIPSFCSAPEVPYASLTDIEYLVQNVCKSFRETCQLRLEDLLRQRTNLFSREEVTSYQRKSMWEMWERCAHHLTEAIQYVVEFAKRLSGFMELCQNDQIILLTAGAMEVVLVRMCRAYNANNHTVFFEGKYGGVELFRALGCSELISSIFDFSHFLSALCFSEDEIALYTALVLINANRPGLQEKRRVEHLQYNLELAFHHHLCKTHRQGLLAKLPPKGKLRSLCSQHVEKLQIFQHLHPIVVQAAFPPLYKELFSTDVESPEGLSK
#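 A Gal4/UAS one-hybrid system in insect cells: metallothionein-promoter Gal4–ROR gamma fusion plus Photinus luciferase reporter. Copper sulfate 700 uM final, 20 hr ambient incubation, luminescent detection after 10 min with reagent.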
# Gal4-VP16 FLuc – inhibits Gal4-VP16 luciferase reporter, ROR gamma counter-screen | Drosophila S2 Gal4-VP16 UAS-luciferase, luminescence, 20 h | Potency, µM (series often up to 53.6 µM), without a hit: top-dose activity, negative = inhibition, hits mostly inhibitors | 3.5% of 310,000 active;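 also: Gal4-VP16 expression switched on by copper sulfate through the metallothionein promoter; potency is read from the fitted curve at half-maximal effect; nearly all actives have a fitted effect of over 50% in size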
# LDHA inh – inhibitors of human lactate dehydrogenase A; 0.15% of 480,000 active; AID 1347041; purified LDHA, NADH/diaphorase-resazurin fluorescence; stronger effect = lower value; P00338; activity change, % (values are at about 110 or 230 µM); in the data active = activity change below about -30%; inconclusive = mostly about -25% to -30%;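 also: plate controls were DMSO wells for no effect and wells without enzyme for full effect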
#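 Human LDH5 (2 nM) was incubated with 0.06 mM NADH and 0.2 mM pyruvate for 5 min at room temperature in Tris pH 7.4. Remaining NADH was coupled through diaphorase/resazurin, and resorufin fluorescence was read at 0 and 20 min.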
# * = called active by the depositor; ? = inconclusive; / = not tested or not shown. Rows were chosen to be rich in hits. Some 18% of all compounds tested hit in one or more screens of this group. Unless noted, calls follow the shape of the dose curve; as a rule, active = well fitted curve in the direction sought with a large enough effect; inconclusive = small, poorly fitted or top-dose-only effect, or another doubt; inactive = no such curve, though single readings can be large; an effect the other way counts as inactive or inconclusive. Unless noted, % is scaled to controls: 0 for no effect and ±100 for the full control effect.
SMILES,TDP1 cell CPT,IL-1B inflam inh,TDP1 cell noCPT,RORgamma inh,Gal4-VP16 FLuc,LDHA inh
CS(=O)(=O)Cc1cccc(C(=O)Oc2ccc(Cl)c(Cl)c2)c1,/,/,/,/,/,4
Cc1cccc(C)c1NC(=O)Cn1c(=O)n(Cc2ccc3c(c2)OCO3)c(=O)c2oc3ccccc3c21,5.2µM*,/,4.6µM*,/,/,-3
CC(C)Cc1nc(N2CCN(C(=O)c3ccco3)CC2)c(C#N)c2c1CCCC2,23µM*,-27,?,-4%,-21%,0
Cn1ncc(Cl)c(Oc2ccc(C(C)(C)C)cc2)c1=O,?,-7,?,-16%,35µM*,-5
CCN(CC(=O)Nc1ccc(OC)cc1)C(=O)CCc1nc2ccccc2c(=O)[nH]1,?,14,-15%,/,/,-6
CCOC(=O)[C@]12Cc3c(cc(OC)c(OC)c3OC)[C@H]1N(Cc1ccccc1)C(=O)c1cc(F)c(F)cc12,?,-68*,26µM*,/,/,1
CCOc1ccc(-c2nc3c(C#N)c[nH]n3c2NC2CCCC2)cc1,10µM*,/,16µM*,/,/,-3
CC(CCc1ccccn1)C(=O)C(C)CCc1ccccn1 (stereo unspecified),?,0,?,/,/,-6
O=c1c2ccccc2[nH]c(=S)n1CCN1CCc2ccccc2C1,-17%,9,-15%,11µM*,?,0
CCOc1ccc(-c2nc(CNC(=O)Nc3ccc(Cl)cc3)c(C)o2)cc1,/,/,/,/,/,-4
COc1ccc(Nc2nc(N)c(C(=O)c3ccc(C)cc3C)s2)cc1,/,/,/,/,/,6
COc1ccc(CC(=O)OCC(=O)Nc2ccccc2OC(F)F)cc1,/,/,/,/,/,6
S=C(NCCSc1ccc(Cl)cc1)Nc1ccccc1Cl,/,/,/,/,/,6
Cc1ccc(Nc2nc(C(=O)N3CCC(C(=O)NCc4ccccc4)CC3)cs2)cc1,-25%,?,?,34%,25%,-8
Cc1ccc(NC(=O)C2CCN(C(=O)c3ccco3)CC2)cc1,-3%,3,0%,2%,0%,-5
CC(C)(C)NCc1ccc2c(c1)OCO2,/,/,/,/,/,0
COc1ccc(OC)c(-c2cc(C(=O)N/N=C/c3cc(OC)c(OC)cc3OC)c3ccccc3n2)c1,16µM*,?,9.2µM*,/,/,-2
CCCC(=O)N1CCN(c2nc(CC(C)C)c3c(c2C#N)CCC3)CC1,?,-72*,23µM*,-5%,1%,-4
CC1=C(c2ccc(C)cc2)S(=O)(=O)N(Cc2ccc(C(=O)Nc3ccc(C)c(F)c3)cc2)C1=O,26µM*,/,?,/,/,-8
COc1ccc(-c2ccc3c(c2)c(C#Cc2ccsc2)c(-c2cc(OC)cc(OC)c2)n3C)cc1,0%,21,?,/,/,-9
COCCCNC(=O)CC1C[C@H](C(=O)N(C(C)C)C(C)C)[C@@]2(C)c3[nH]c4ccc(OC)cc4c3CCN2C1=O (stereo partly specified),-16%,0,?,/,/,0
O=C(/C=C/c1ccccc1Cl)N(Cc1ccc(Cl)cc1)C1CCS(=O)(=O)C1 (stereo unspecified),?,-57*,?,?,-3%,-3
COc1cccc(-c2c(-c3cc(OC)cc(OC)c3)n(C)c3ccc(-c4ccc(OC)nc4)cc23)c1,18µM*,14,16µM*,/,/,-2
O=C(/C=C/c1ccc(Cl)cc1)c1ccc2ccccc2c1O,/,/,/,/,/,12
CCCCn1c(/N=C/c2c[nH]c3ccccc23)nc2ccccc21,?,-52*,21µM*,?,?,6
SMILES,TDP1 cell CPT,IL-1B inflam inh,TDP1 cell noCPT,RORgamma inh,Gal4-VP16 FLuc,LDHA inh
COCCn1c(=NC(=O)CSC(C)=O)sc2cc(F)ccc21,21µM*,-27,23µM*,-34%,4%,-2
CCOc1ccc(-c2cccc(NC(=O)c3ccc(Br)o3)c2)nn1,-24%,-11,?,/,/,-3
Cc1ccc(NC(=S)NNC(=O)c2ccccc2O)c(C)c1,23µM*,11,13µM*,1%,3%,4
CC(/C=N\NC(=O)c1cccnc1)c1ccccc1 (stereo unspecified),-2%,15,-1%,/,/,1
Cc1sc2ncnc(N3CCN(S(=O)(=O)c4ccc(F)cc4)CC3)c2c1C,?,-57*,12µM*,-40%,22µM*,-3
COc1ccc(N(CCCN2C(=O)c3cccc4cccc(c34)C2=O)C(=O)c2cccc(OC)c2)cc1,13µM*,-11,10µM*,-3%,3%,1
Cc1sc2nc(SCC(=O)N3CCCC3)[nH]c(=O)c2c1C,26µM*,1,?,27%,-11%,-2
O=C1c2ccccc2NC(c2ccco2)N1/N=C/c1ccco1 (stereo unspecified),-26%,0,-27%,-26%,-8%,0
COc1ccc(-n2c(CNC(=O)COc3ccc(Cl)cc3)n[nH]c2=S)cc1,3%,33,6%,-41%,16%,-7
COc1ccc(N2CCN(Cc3csc(C)c3-c3ccc(C)cc3)CC2)cc1,?,-14,?,31%,-7%,-3
COCc1nnc(NC(=O)CCn2ccc3cc(OC)ccc32)s1,/,/,/,/,/,6
CC(=O)Oc1ccc2c(=O)c(-c3ccc(Cl)cc3)c(C(F)(F)F)oc2c1,/,/,/,/,/,2
COc1ccc(CNC(=O)C2CCN(C(=O)c3csc(Nc4ccc(C)cc4)n3)CC2)cc1,?,-53*,?,41%,9%,-12
Fc1ccc(NCc2cccn2-c2nnc(N3CCOCC3)s2)cc1,-18%,/,-27%,/,/,4
C=CCn1c(N(C)Cc2ccccc2)nc2c1c(=O)n(C)c(=O)n2C,/,/,/,/,/,-3
COc1ccc(Cc2noc(-c3ccc([N+](=O)[O-])cc3)n2)cc1OC,26µM*,-2,?,?,-14%,0
CCOC(=O)c1ccc(NC(=O)CC2C(=O)N(c3cccc(OC)c3)C(=O)N2Cc2cccnc2)cc1 (stereo unspecified),13µM*,/,21µM*,/,/,0
CC(C)(C)C(=O)COC(=O)c1cc(S(N)(=O)=O)ccc1Br,/,/,/,/,/,-2
c1ccc(CN2C3=NCCCN3c3ccccc32)cc1,-16%,-4,-32%,-22%,-20%,-4
O=C(CCc1ncc(-c2ccc(F)cc2F)o1)N1CCN(C(=O)C2CC2)CC1,/,/,/,/,/,8
Cc1cccc(-n2cnc3cc(C(=O)N4CCc5ccccc54)ccc32)c1,-13%,-77*,?,18%,?,0
O=C(Nc1ccc2oc(=O)ccc2c1)c1ccc(-c2cccc([N+](=O)[O-])c2)o1,8.2µM*,6,7.3µM*,33%,-1%,-10
COc1ccc(-c2c(=O)n(OC)c3ccccc3[n+]2[O-])cc1OC,12µM*,-16,15µM*,5%,-13%,2
COc1ccc(CCNC(=O)CSCC(=O)Nc2cc(S(C)(=O)=O)ccc2Cl)cc1,-4%,2,9.2µM*,/,/,-13
